Shown are actives, neighbours in structure and some others; about 1.9% of the full set was active somewhere.
Giardia killer: Giardia lamblia killing | Giardia lamblia trophozoite viability | activity change, % at 7.66 µM, hits read low | 340,000 compounds, 0.15% hits; in the data active = activity change below about -80%; inconclusive = between about -30% and that limit;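 also: parasites exposed to compound for two days anaerobically before the ATP read; % is scaled to controls: 0 for no effect and ±100 for the full control effect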
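Trophozoites 100 cells/well + cpd; 48 hrs, 37 deg C, anaerobic. ATPLite 1-Step added, 15-30 min RT, luminescence read (ATP-based viability).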
NPSR antag: antagonists of human neuropeptide S receptor cAMP signaling | Q6W5P4 | CHO-NPSR cells, cAMP TR-FRET, antagonist mode | Potency, µM (titrated, usually from 38.3 µM), for inactives: at the highest dose activity change, negative = inhibition, actives largely listed as inhibitors | 220,000 compounds, 1% hits; also: potency is read from the fitted curve at half-maximal effect; % is scaled to controls: 0 for no effect and ±100 for the full control effect; nearly all actives have a fitted effect of over 50% in size
Target sequence (Q6W5P4 whole entry, looked up): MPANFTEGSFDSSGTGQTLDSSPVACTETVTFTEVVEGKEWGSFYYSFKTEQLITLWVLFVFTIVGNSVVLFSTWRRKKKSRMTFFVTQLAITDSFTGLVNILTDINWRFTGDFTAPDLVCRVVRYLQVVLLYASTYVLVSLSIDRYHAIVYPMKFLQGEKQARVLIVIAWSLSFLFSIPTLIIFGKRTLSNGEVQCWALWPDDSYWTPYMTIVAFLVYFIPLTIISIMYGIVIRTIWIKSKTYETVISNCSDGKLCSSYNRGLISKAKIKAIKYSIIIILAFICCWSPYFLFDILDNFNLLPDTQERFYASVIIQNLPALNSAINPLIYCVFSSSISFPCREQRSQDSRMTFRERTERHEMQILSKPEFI
RXFP1 agonist: RXFP1 (human) receptor agonism | AID 2676 | 370,000 compounds, 0.3% hits | HEK293T-RXFP1 cAMP TR-FRET, 30 min; response scale: percent of porcine relaxin response, buffer zero | Q9HBX9 | Potency, µM (doses to about 57.5 µM), for inactives: at the top dose activation, most hits filed as activators; also: potency is read from the fitted curve at half-maximal effect; % is scaled to controls: 0 for no effect and ±100 for the full control effect; nearly all actives have a fitted effect of over 60% in size
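cAMP rise read by TR-FRET after 30 min, 37C compound exposure (up to 58 uM) in RXFP1-transfected HEK293 cells with Ro 20174 present. EC50 from Hill-equation fits, with 29 nM porcine relaxin as 100% and buffer as basal.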
RXFP1 antagonist: RXFP1 (human) relaxin receptor antagonism; Q9HBX9; HEK293-RXFP1, relaxin-stimulated cAMP HTRF, 30 min; hits give low values; activity change, negative = inhibition, % at 57.5 µM; 350,000 compounds, 0.59% hits;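 active = activity change of -60% or lower, but not beyond a set lower limit; inconclusive = change between -60% and -40%, or beyond the set limit; inactive = change above -40%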; also: % is scaled to controls: 0 for no effect and ±100 for the full control effect
BRCA1 expr up: activators of BRCA1 expression. MCF7-BRCA1-FFLuc reporter, luminescence, 48 h; response scale: scaled: vehicle 0%, 10 µM genistein 100%. AID 624202. Potency, µM (top dose mostly 46.1 µM), inactives show top-dose activation, hits mostly activators. 380,000 compounds, 1.1% hits; also: potency is read from the fitted curve at half-maximal effect; nearly all actives have a fitted effect of over 80% in size
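First, MCF7-BRCA1-FFLuc cells (2000/well) attach for 2 h; next, compounds are pin-added and incubated 48 h at 37 °C; finally, luciferase reagent is added and luminescence read after 15 min.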
IL-2 act: activates IL-2 in a cell-based reporter assay | IL-2 activation reporter assay, cell-based qHTS; stimulated with anti-CD3/CD4/CD28 beads; in transgenic mouse T cells | activation, % (series mostly up to about 46 µM) | 360,000 compounds, 0.065% hits | AID 652025; in the data active = activation above about 50%; inconclusive = mostly about 30% to 49%; also: 0% is about no effect
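EGFP and DsRed fluorescence is measured by plate cytometry in unstimulated transgenic mouse T cells exposed to compound for 60 minutes, then stimulated 18 hours at 37 degrees C with anti-CD3/anti-CD4 beads plus anti-CD28.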
* marks the source's active call; other numbers are inactive results; ? = inconclusive; / = not tested or not shown; [ ] = remark or other dose. Unless noted, calls follow the shape of the dose curve; as a rule, active = well fitted curve in the direction sought with a large enough effect; inconclusive = small, poorly fitted or top-dose-only effect, or another doubt; inactive = no such curve, though single readings can be large; an effect the other way counts as inactive or inconclusive.

SMILES	Giardia killer	NPSR antag	RXFP1 agonist	RXFP1 antagonist	BRCA1 expr up	IL-2 act
COc1ccc(CN(C(=O)CSc2nnc(-c3ccccc3C)o2)c2ccc(F)cc2)cc1	-13	-26%[46.1 µM]	-2%	-8	-29%	-1
O=C(COc1ccc2c(c1)OCO2)Nc1ccccc1C(F)(F)F	8	-16%	2%	7	10µM*	-2
Cc1cccc(NC(=O)c2ccc([N+](=O)[O-])o2)c1C	-97*	0%	-1%	5	-63%	0
O=c1[nH]c(COc2ccc(Br)cc2Cl)nc2ccccc12	-16	/	2%	0	4µM*	-4
COc1ccc(OC)c(NC(=O)c2c(NCc3ccc(C)o3)sc3c2CCC(C)C3)c1 (stereo not given)	/	/	3%	-24	/	/
Cc1ccc(SCc2cn3cc(Cl)ccc3n2)cc1	-23	-50%	2%	-34	10µM*	0
Cc1ccc(NC(=O)COC(=O)c2ccccc2OCC(=O)N(C)C)cc1	/	/	/	/	7%	/
COc1ccc(-c2cn3nc(SCC(=O)Nc4cc(C)cc(C)c4)ccc3n2)cc1	/	/	11%	1	/	/
Cc1cccc(N(C)C(=S)Oc2ccc3ccccc3c2)c1	-1	-52%	2%	-71*	81%	0
S=C(Nc1nc2c(s1)CCCC2)NC1CC1	18	/	-1%	-20	6.3µM*	-3
COc1ccc(NC(=O)OCCn2c([N+](=O)[O-])cnc2C)cc1	-87*	12%	4%	1	-4%	1
OCCCNCc1ccc(N(c2ccccc2)c2ccccc2)cc1	-26	/	0%	-69*	-45%	-1
C(=N\Nc1nc(-c2ccccc2)cs1)/c1ccncc1	-14	16%	-2%	-18	70%	-4
C/C(=C1/C=Nc2ccccc21)c1ccc(N(C)C)cc1	/	/	/	/	-39%	/
Cc1ccc(S(=O)(=O)Cc2ccc(C(=O)NC3CCCC3)o2)cc1	-16	/	1%	9	-1%	0
O=[N+]([O-])c1ccc(N=Nc2ccc(O)cc2O)cc1	-17	10µM*	0%	-7	-86%	0
CCCCn1cc(S(=O)(=O)c2ccc(C)c(C)c2)c(=O)c2cc(F)c(N(CC)CC)cc21	/	/	0%	-13	/	/
Nc1ccc(C(=O)N2CC3CC(CN(Cc4ccccc4)C3)C2)cc1	/	/	/	7	/	/
CCC1CN(C(=O)Nc2cccc3c2CCCC3)c2cc(C)ccc2O1 (stereo not given)	/	/	1%	-73*	/	/
CN(C)CCCN1c2ccc3ccccc3c2Sc2cccc(Cl)c21	-5	/	/	-24	-98%	-6
COc1cc(/C=C2\C(=O)ON=C2c2ccccc2)cc(Br)c1O	-5	/	1%	-4	-69%	-1
Nc1nc(NCc2ccc(F)cc2)c2[nH]cnc2n1	-21	/	/	/	0%	/
COc1cccc(C2=C(C(C)=O)Sc3nncn3N2C(C)=O)c1	/	/	4%	-18	/	/
C=CCn1c(Sc2ncc([N+](=O)[O-])s2)n[nH]c1=O	-26	?	4%	-80*	-80%	-1
Nc1ccc2oc3ccccc3c2c1	-5	6%[46.1 µM]	0%	2	3.2µM*	-1
SMILES	Giardia killer	NPSR antag	RXFP1 agonist	RXFP1 antagonist	BRCA1 expr up	IL-2 act
Cn1c(=O)c2c(nc(CCC3CCCC3)n2C)n(C)c1=O	-6	/	/	5	-8%	0
Cc1ccc(NC(=S)NC(=O)c2cccs2)cc1F	-15	/	/	-20	3.5µM*	0
CS(=O)(=O)N1CCN(c2nc3ccccc3s2)CC1	-5	?	3%	3	13µM*	-2
COC(=O)c1sc(NC(=O)COc2ccc(OC)cc2)nc1C	1	/	/	/	-3%	-1
Oc1ccccc1/C=N/N1CCN(c2ccccn2)CC1	-2	-21%	6%	-19	10µM*	-1
O=C(O)COc1nn(Cc2ccccc2)c2ccccc12	/	/	/	-26	/	/
O=C(COc1ncnc2scc(-c3ccccc3)c12)NCCN1C(=O)CSC1=O	/	0%	11µM*	/	/	/
CC(=O)Oc1c(I)cc(I)cc1C(=O)Nc1ccc(Cl)cc1	-6	/	4%	-96*	-79%	-1
C=CCn1c(SCCN2C(=O)c3ccccc3C2=O)nc2scc(-c3ccccc3)c2c1=O	-1	13µM*	0%	-4	1%[1.84 µM]	-1
C[N+]1(CC(=O)NNc2c3ccccc3nc3ccccc23)CCOCC1	/	-39%	5%	/	/	/
Cc1cc(-c2ccc(S(=O)(=O)Nc3cc(Cl)ccc3C)s2)on1	/	/	2%	2	/	/
Cc1cc(=O)n2nc(N3CCC(C(=O)Nc4ccc(Br)c(C)c4)CC3)sc2n1	/	/	2%	/	9%	/
COc1c2c(nc3occc13)C(CC=C(C)C)(OC)C(=O)C=C2 (stereo not given)	-9	-12%	0%	-62*	-5%	2
Cc1nn(-c2ccc(N3CCCCC3)nn2)c(C)c1CCC(=O)Nc1ccc(F)cc1	1	/	6%	0	94%	-2
CN(C(=O)c1cc2sccc2n1C)C1CCCCC1	-13	-6%[46.1 µM]	-1%	-12	6.3µM*	-3
Cc1ccc(C(=O)NCCn2c(N)c(C#N)c3nc4ccccc4nc32)cc1	-18	-12%	26%	/	-24%	54*
COc1ccc(C(=O)COc2ccc(F)cc2)c(O)c1	-3	-20%	0%	-17	11µM*	-2
COc1ccc(-n2nc([N+](=O)[O-])c(=NCCCN3CCCC3=O)n2O)cc1	-85*	1%	0%	4	1%	-1
Oc1c(C(Nc2cccc(C(F)(F)F)c2)c2ccncc2)ccc2cccnc12 (stereo not given)	7	-25%	2%	-61*	-87%	-1
O=C(Nc1cccc(O)c1)c1cc(-c2ccco2)on1	-20	-17%[46.1 µM]	-1%	1	-10%	1
CCc1ccc(-n2c(=O)c3c4c(sc3n(CC(=O)N3CCCCC3CC)c2=O)CCC4)cc1 (stereo not given)	/	/	6%	/	10%	/
N/C(=N\OC(=O)c1cccc(Br)c1)c1ccncc1	-3	9%	-2%	?	14µM*	-1
COC(=O)C1=C[C@@H](C(=O)OC)C2C3=C(C(=O)[C@@]2(C)NC(=O)c2ccccc2)[C@H](C)[C@@H]2C(=O)NC(=O)[C@@H]2[C@@H]3C1 (stereo not given in full)	16	/	/	/	/	/
